Tests used:
[1] = target: Casein kinase I isoform gamma-2 (Homo sapiens) (UniProt P78368); settings: at 1 µM
[2] = target: Casein kinase I isoform gamma-3 (Homo sapiens) (UniProt Q9Y6M4); settings: at 0.1 µM
[3] = target: Casein kinase I isoform gamma-3 (Homo sapiens) (UniProt Q9Y6M4); settings: at 1 µM
[4] = target: Cyclin-dependent kinase 1 (Homo sapiens) (UniProt P06493); settings: at 0.1 µM
[5] = target: Cyclin-dependent kinase 1 (Homo sapiens) (UniProt P06493); settings: at 1 µM
[6] = target: Cyclin-dependent kinase 2 (Homo sapiens) (UniProt P24941); settings: at 0.1 µM
[7] = target: Cyclin-dependent kinase 2 (Homo sapiens) (UniProt P24941); settings: at 1 µM
[8] = target: Cyclin-dependent kinase 2 (Homo sapiens) (UniProt P24941); settings: at 0.1 µM; remark: listed apart in the source
[9] = target: Cyclin-dependent kinase 2 (Homo sapiens) (UniProt P24941); settings: at 1 µM; remark: listed apart in the source
[10] = target: T1, CDK3/Cyclin E (Homo sapiens) (UniProt P24864+Q00526); settings: at 0.1 µM
[11] = target: T1, CDK3/Cyclin E (Homo sapiens); settings: at 1 µM
[12] = target: Cyclin-dependent kinase 4 (Homo sapiens) (UniProt P11802); settings: at 0.1 µM
[13] = target: Cyclin-dependent kinase 4 (Homo sapiens) (UniProt P11802); settings: at 1 µM
[14] = target: Cyclin-dependent kinase 5 (Homo sapiens) (UniProt Q00535); settings: at 0.1 µM
[15] = target: Cyclin-dependent kinase 5 (Homo sapiens) (UniProt Q00535); settings: at 1 µM
[16] = target: Cyclin-dependent kinase 6 (Homo sapiens) (UniProt Q00534); settings: at 0.1 µM
[17] = target: Cyclin-dependent kinase 6 (Homo sapiens) (UniProt Q00534); settings: at 1 µM
[18] = target: Dual specificity protein kinase CLK2 (Homo sapiens) (UniProt P49760); settings: at 0.1 µM
[19] = target: Dual specificity protein kinase CLK2 (Homo sapiens) (UniProt P49760); settings: at 1 µM
[20] = target: Dual specificity protein kinase CLK3 (Homo sapiens) (UniProt P49761); settings: at 0.1 µM
Dual specificity protein kinase CLK3 (Homo sapiens), sequence (P49761 whole entry, looked up): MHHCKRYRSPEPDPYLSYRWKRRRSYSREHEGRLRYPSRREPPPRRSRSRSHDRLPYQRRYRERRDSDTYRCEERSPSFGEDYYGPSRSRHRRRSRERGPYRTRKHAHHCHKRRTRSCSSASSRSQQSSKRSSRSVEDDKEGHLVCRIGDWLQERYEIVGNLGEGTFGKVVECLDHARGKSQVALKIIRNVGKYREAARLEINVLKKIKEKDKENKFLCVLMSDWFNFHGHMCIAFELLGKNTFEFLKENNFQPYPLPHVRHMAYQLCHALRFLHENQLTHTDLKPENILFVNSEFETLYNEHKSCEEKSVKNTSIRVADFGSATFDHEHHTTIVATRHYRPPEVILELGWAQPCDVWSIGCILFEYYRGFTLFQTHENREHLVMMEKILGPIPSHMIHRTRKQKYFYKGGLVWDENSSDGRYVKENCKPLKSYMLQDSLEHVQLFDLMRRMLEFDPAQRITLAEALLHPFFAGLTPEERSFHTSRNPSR

T1 sequence (P24864 whole entry, looked up): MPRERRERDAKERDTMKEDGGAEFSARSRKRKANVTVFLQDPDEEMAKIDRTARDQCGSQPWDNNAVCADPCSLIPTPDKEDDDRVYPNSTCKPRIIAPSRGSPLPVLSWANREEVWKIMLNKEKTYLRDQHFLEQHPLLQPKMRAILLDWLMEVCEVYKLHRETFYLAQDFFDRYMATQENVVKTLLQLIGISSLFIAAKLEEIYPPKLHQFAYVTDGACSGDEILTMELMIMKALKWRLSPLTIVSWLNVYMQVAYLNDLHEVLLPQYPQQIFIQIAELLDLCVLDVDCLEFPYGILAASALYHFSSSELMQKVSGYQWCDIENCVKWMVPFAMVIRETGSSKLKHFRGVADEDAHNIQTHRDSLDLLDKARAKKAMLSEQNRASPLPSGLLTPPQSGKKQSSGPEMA
T1 sequence (Q00526 whole entry, looked up): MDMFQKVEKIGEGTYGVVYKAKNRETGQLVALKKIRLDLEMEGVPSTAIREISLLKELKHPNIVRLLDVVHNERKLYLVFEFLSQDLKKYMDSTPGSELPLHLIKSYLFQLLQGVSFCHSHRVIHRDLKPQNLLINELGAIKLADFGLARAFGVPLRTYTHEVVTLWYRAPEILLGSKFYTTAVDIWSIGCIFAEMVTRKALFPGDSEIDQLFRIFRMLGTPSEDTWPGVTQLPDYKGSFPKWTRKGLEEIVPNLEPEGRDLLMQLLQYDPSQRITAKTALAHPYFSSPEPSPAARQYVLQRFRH
Cyclin-dependent kinase 1 (Homo sapiens), sequence (P06493 whole entry, looked up): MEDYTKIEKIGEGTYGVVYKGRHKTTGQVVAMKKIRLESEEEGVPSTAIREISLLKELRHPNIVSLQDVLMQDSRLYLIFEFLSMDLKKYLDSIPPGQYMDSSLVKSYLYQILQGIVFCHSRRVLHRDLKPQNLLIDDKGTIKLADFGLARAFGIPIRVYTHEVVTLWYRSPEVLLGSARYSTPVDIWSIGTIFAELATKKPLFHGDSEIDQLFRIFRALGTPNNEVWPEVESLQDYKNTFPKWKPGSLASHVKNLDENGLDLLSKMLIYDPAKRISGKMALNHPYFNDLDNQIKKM
Casein kinase I isoform gamma-3 (Homo sapiens), sequence (Q9Y6M4 whole entry, looked up, canonical isoform): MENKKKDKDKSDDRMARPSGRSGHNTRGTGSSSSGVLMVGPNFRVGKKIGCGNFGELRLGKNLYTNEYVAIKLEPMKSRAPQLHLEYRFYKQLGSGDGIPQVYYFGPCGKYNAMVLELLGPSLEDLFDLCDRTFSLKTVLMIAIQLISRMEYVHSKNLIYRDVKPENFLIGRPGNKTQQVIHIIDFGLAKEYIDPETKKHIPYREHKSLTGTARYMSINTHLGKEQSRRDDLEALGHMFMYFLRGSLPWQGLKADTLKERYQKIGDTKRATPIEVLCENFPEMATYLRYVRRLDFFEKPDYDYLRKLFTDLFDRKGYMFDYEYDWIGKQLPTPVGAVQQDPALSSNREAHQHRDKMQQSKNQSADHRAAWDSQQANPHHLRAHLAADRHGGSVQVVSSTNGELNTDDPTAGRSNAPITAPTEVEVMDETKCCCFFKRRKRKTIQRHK
Cyclin-dependent kinase 6 (Homo sapiens), sequence (Q00534 whole entry): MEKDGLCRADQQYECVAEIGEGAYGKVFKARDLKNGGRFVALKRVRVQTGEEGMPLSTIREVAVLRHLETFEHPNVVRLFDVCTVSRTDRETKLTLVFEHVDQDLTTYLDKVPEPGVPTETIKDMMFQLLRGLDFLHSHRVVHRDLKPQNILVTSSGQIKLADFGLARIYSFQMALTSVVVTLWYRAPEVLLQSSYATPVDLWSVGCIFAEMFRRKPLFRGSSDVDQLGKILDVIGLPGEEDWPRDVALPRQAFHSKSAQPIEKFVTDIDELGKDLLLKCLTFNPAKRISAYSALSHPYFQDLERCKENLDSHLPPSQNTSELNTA
Dual specificity protein kinase CLK2 (Homo sapiens), sequence (P49760 whole entry, looked up): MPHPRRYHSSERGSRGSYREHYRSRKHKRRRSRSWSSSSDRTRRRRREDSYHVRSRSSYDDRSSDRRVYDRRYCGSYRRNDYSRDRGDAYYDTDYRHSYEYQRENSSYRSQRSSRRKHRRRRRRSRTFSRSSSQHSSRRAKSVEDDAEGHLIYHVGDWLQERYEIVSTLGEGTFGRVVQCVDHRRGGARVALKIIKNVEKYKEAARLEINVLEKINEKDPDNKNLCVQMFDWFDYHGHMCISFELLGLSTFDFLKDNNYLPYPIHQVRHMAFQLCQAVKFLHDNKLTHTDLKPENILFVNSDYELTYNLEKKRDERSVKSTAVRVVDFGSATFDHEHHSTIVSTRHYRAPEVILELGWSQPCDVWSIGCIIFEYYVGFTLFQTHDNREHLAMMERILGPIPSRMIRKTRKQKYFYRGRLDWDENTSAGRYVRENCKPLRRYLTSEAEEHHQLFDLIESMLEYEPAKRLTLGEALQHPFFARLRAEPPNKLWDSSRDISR
Cyclin-dependent kinase 4 (Homo sapiens), sequence (P11802 whole entry): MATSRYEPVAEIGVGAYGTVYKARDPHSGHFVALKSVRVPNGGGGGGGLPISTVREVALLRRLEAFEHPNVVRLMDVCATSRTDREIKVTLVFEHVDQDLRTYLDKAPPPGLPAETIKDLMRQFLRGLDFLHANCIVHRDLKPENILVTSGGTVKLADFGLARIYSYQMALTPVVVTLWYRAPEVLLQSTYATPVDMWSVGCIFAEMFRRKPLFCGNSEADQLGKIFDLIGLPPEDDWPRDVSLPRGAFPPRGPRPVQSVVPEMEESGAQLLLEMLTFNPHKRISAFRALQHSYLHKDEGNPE
Casein kinase I isoform gamma-2 (Homo sapiens), sequence (P78368 whole entry, looked up, canonical isoform): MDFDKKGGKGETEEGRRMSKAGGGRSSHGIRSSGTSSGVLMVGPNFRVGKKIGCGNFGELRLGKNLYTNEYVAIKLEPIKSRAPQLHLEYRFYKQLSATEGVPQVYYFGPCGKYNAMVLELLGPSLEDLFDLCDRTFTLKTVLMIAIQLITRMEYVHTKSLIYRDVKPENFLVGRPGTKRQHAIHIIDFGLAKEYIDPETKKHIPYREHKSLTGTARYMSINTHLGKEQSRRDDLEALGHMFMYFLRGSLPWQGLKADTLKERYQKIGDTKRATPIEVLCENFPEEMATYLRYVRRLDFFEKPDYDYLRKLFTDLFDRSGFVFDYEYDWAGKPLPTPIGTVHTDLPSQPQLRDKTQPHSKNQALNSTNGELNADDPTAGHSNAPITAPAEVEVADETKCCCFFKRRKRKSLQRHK
Cyclin-dependent kinase 5 (Homo sapiens), sequence (Q00535 whole entry, looked up): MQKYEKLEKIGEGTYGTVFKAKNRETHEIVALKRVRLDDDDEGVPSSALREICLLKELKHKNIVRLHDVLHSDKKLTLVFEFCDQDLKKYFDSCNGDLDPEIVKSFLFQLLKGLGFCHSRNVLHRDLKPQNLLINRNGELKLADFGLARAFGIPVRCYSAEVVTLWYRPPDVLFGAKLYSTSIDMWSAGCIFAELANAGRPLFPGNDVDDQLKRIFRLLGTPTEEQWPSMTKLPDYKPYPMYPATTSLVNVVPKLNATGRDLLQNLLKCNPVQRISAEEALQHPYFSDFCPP

| Compound | inhibition [1] [%] | inhibition [2] [%] | inhibition [3] [%] | inhibition [4] [%] | inhibition [5] [%] | inhibition [6] [%] | inhibition [7] [%] | inhibition [8] [%] | inhibition [9] [%] | inhibition [10] [%] | inhibition [11] [%] | inhibition [12] [%] | inhibition [13] [%] | inhibition [14] [%] | inhibition [15] [%] | inhibition [16] [%] | inhibition [17] [%] | inhibition [18] [%] | inhibition [19] [%] | inhibition [20] [%] |
| --- | --- | --- | --- | --- | --- | --- | --- | --- | --- | --- | --- | --- | --- | --- | --- | --- | --- | --- | --- | --- |
| COc1cccc(-n2ncc3c(N/N=C/c4ccc(F)cc4)ncnc32)c1 | 4.65 | 3.39 | 3.4 | 9.55 | 35.5 | 10.1 | 48.5 | 5.86 | 15.5 | 3.62 | 4.95 | 6.67 | 17.3 | 9.38 | 32.8 | 7.13 | 16.8 | 2.52 | 4.42 | 3.03 |
| COc1ccc(-c2oc3ncnc(N)c3c2-c2ccc(NC(=O)Nc3cc(C(F)(F)F)ccc3F)cc2)cc1 | 1.65 | 0.82 | 3.84 | 0.92 | 7.71 | 1.73 | 28.1 | 4.28 | 28.8 | 4.83 | 42.4 | 3.09 | 5.04 | 1.02 | 4.32 | 3.24 | 3.67 | 3.66 | 26.6 | 1.97 |
| N#Cc1c(NC(=O)c2ccc(F)cc2)sc2c1CCCC2 | 0.5 | 0.26 | -1.32 | -0.03 | -0.31 | 0.4 | -1.07 | 0.42 | 1.03 | 0.87 | -1.72 | 0.38 | 1.59 | 0.42 | 0.28 | -1.23 | -0.13 | -1 | 1.4 | 0.44 |
| COc1ccc(-c2cc3c(N)ncnc3o2)cc1 | -0.54 | -0.97 | 0.61 | 2.33 | 6.06 | 1.51 | 2.69 | 1.72 | 5.09 | 0.47 | 1.68 | 0.18 | 3.35 | 1.53 | 5.3 | -1.4 | 2.82 | 0.46 | 2.78 | 0.59 |
| O=S(=O)(CCNCc1ccc(-c2ccc3ncnc(Nc4ccc(OCc5cccc(F)c5)c(Cl)c4)c3c2)o1)c1ccccc1 | 5.75 | 4.59 | 5.14 | 0.29 | 1.65 | 2.32 | 2.63 | 3.6 | 5.45 | 0.01 | -1.98 | 4.84 | 5.57 | 0.05 | 1.21 | 0.74 | 2.65 | 0.01 | 1.31 | 0.95 |
| CCn1cc(-c2ccnc3[nH]ccc23)c(-c2cccc(NC(=O)Nc3ccc(OCc4ccccc4)cc3)c2)n1 | 1.8 | -0.46 | 0.79 | 0.04 | 0.38 | -0.95 | -1.61 | -0.54 | -2.22 | 0.47 | -2.23 | 1.32 | -0.47 | -0.05 | -0.93 | -2.8 | -4.5 | -0.56 | -2.09 | -0.94 |
| CS(=O)(=O)CCNCc1ccc(-c2ccc3ncnc(Nc4ccc(OCc5ccccc5)c(C(F)(F)F)c4)c3c2)o1 | 4.2 | 3.19 | 2.56 | 0.28 | 1.7 | 6.22 | 8.37 | 2.59 | 4.6 | 0.51 | -3.61 | 2.38 | 3.96 | 0.23 | 1.58 | -1.88 | -4.19 | 0.79 | -2.13 | 0.57 |

Source: ChEMBL document CHEMBL1961873, “Compounds: GSK PKIS; Assays: Nanosyn kinase panel” (2012)
